# Source: publication PMC10726135, “HNF4α isoforms regulate the circadian balance between carbohydrate and lipid metabolism in the liver”
# Whole data set: some 18,000 sequences, median “log2 normalized intensity” near 0.39, cut for the highest 2% near 6.6. This excerpt belongs to a sample that is enriched for the highest values.
# Biological target: T1, HNF4alpha2 (COS-7 nuclear extract) (Homo sapiens, UniProt P41235 1-474)
# T1 sequence: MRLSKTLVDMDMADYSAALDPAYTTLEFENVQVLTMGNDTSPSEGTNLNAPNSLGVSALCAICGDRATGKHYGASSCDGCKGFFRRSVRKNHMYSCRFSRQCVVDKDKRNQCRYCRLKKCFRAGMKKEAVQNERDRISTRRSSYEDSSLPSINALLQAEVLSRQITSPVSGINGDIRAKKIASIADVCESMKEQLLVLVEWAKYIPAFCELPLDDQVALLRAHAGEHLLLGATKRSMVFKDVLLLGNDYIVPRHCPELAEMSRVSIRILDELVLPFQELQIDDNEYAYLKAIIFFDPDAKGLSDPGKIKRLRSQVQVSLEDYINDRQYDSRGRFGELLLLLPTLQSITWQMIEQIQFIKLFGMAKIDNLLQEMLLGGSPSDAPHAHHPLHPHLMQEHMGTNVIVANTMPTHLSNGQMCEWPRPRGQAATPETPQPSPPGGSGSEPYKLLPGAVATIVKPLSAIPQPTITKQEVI
# Experiment: protein-binding microarray; COS-7 nuclear extract on double-stranded Agilent 4x180k PBM; binding buffer, salt, pH and temperature not given in the material; high values mean tight binding
# Details: chain copies: 2; label: 3' end of strand 1 on the slide; dsDNA, one strand shown
# Outline: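 Using CaPO4, COS-7 cells were transiently transfected with a human HNF4α isoform expression vector, and their nuclear extracts were applied to a custom Agilent SurePrint G3 4x180k double-stranded oligonucleotide array (~60 nt; ~44,000 test sequences in quadruplicate). Bound HNF4α was imaged at 2-µm resolution with an Agilent G2565CA scanner. Agilent software supplied the background-corrected, normalized gProcessedSignal that serves as the binding signal.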
row,Sequence,binding signal [log2 normalized intensity]
1,ATATTCACTATCTGATCCTTTACAGAGATAGCCTAGGGAGATTAGAGTATCGGTCGA,-0.305
2,AATCGACCTTTAGCACCGTAAGAGAGTATTGCCTAGGGAGATTAGAGTATCGGTCGA,3.82
3,TACCAAGGCTCAGAGGTCAAGTCACTGCTCGCCTAGGGAGATTAGAGTATCGGTCGA,2.57
4,CAACTCCAAAGTCCAAAGTCCAGTCTTATCGCCTAGGGAGATTAGAGTATCGGTCGA,8.27
5,AGTCCTGACCTTGGACTCTGCCCTTGGCCTGCCTAGGGAGATTAGAGTATCGGTCGA,5.81
6,CTGGACTTTCCTTTGTTGGGAGACTTTTTAGCCTAGGGAGATTAGAGTATCGGTCGA,1.63
7,AACATGGACTTTGTTGTTTGCCTCTGAAAAGCCTAGGGAGATTAGAGTATCGGTCGA,2.31
8,CTCTGCAGAGGCTTCCTCTTTGGTGCAAAGGCCTAGGGAGATTAGAGTATCGGTCGA,-0.855
9,ACATGAGCTAGTGCTAAAGGTCATATCCAAGCCTAGGGAGATTAGAGTATCGGTCGA,4.2
10,CCCTGCCTGACCTGCCCTTTGTCCCTCCTGGCCTAGGGAGATTAGAGTATCGGTCGA,4.51
11,TGTGAGTCCAGTTGAATGATGGCGAGTGTGGCCTAGGGAGATTAGAGTATCGGTCGA,1.62
12,GGACTGTGACCCCACCTCTCAGACAGAGCTGCCTAGGGAGATTAGAGTATCGGTCGA,2.75
13,GGGGTCAAAGTCCCCTGAGCTTGAGTCCATGCCTAGGGAGATTAGAGTATCGGTCGA,5.36
14,GATGGAGATCATCCTGCAGTTCCTGATCTTGCCTAGGGAGATTAGAGTATCGGTCGA,-0.826
15,AGCAAACACAAACTATGACCTTTGAAACTTGCCTAGGGAGATTAGAGTATCGGTCGA,7.13
16,CCTTGACACATCTGATTAGAGGCTCAGGTAGCCTAGGGAGATTAGAGTATCGGTCGA,-0.794
17,AGCACACCTTTTTTTCATGCAAATTTCCGTGCCTAGGGAGATTAGAGTATCGGTCGA,0.118
18,CCTTATGACGGACAAAGGGCTCTCTCACCAGCCTAGGGAGATTAGAGTATCGGTCGA,-0.701
19,ATGTGGTATTAACATGTAAATATGACCTTTGCCTAGGGAGATTAGAGTATCGGTCGA,7.12
20,TGGTGCTATCTTTGCTCACTGTAACCTTTGGCCTAGGGAGATTAGAGTATCGGTCGA,3.78
21,GACATAACACAGGTGACCTTTGCTCCGGTTGCCTAGGGAGATTAGAGTATCGGTCGA,7.4

row,Sequence,binding signal [log2 normalized intensity]
1,CTCTTTTCTTTGTACCGTATTTCAGACCACGCCTAGGGAGATTAGAGTATCGGTCGA,2.19
2,TTTGATCCTGATGACTGCAGAGCTTGCTCTGCCTAGGGAGATTAGAGTATCGGTCGA,-0.687
3,AGGGGCTATTTCTGACCTTTGCACCAGAGAGCCTAGGGAGATTAGAGTATCGGTCGA,6.87
4,TCACCATATCCCTGAGAGGCCAGTTTGACCGCCTAGGGAGATTAGAGTATCGGTCGA,2.83
5,GTCACCACCTTTTTTGGCCTTTACCCCTTGGCCTAGGGAGATTAGAGTATCGGTCGA,4.8
6,AGTTTGCCACGGTCAGCAATGTGGACTTTGGCCTAGGGAGATTAGAGTATCGGTCGA,6.18
7,ACCTTTGCCCTTGACTTTTTGTGGGGGCAGGCCTAGGGAGATTAGAGTATCGGTCGA,2.38
8,AATAGTGACCTCTGCTGGCCAGTGGAAAACGCCTAGGGAGATTAGAGTATCGGTCGA,1.08
9,TTGCCATGACCTTTGAAGCCCAGAACACTCGCCTAGGGAGATTAGAGTATCGGTCGA,3.59
10,CCATGACCTTTGTACTAATGATTTGTAAATGCCTAGGGAGATTAGAGTATCGGTCGA,5.25
11,GGACTTCGCTCCGCCGCTAGGTGGCGGGCTGCCTAGGGAGATTAGAGTATCGGTCGA,1.42
12,GGGCCAGCAAGAGGTGACCCCAGGGCAAAGGCCTAGGGAGATTAGAGTATCGGTCGA,2.92
13,TTGTTTACTCATGTGGTCCTAAGACTAACCGCCTAGGGAGATTAGAGTATCGGTCGA,-0.3
14,TTAATAGAAGAAAGCCCTTTTTGGAATGTGGCCTAGGGAGATTAGAGTATCGGTCGA,0.655
15,AAAAAAAAAAATTACTGACCCTTGCACTGTGCCTAGGGAGATTAGAGTATCGGTCGA,4.58
16,ACAGTAGACTTTTTTTTTCTTAATTGCCCTGCCTAGGGAGATTAGAGTATCGGTCGA,2.84
17,CTGAATGGAATGAAGATACTGGATAACCTTGCCTAGGGAGATTAGAGTATCGGTCGA,0.695
18,GAGTAGGTTCTCAGCTGACATTGGTGGAATGCCTAGGGAGATTAGAGTATCGGTCGA,1.36
19,TAAGTTTAAGTCCAGAAAAGACCAAAAAGGGCCTAGGGAGATTAGAGTATCGGTCGA,0.39
20,ACAGCAGTGGACTTTGACCTTGGCACTGAAGCCTAGGGAGATTAGAGTATCGGTCGA,9.07
21,AGAGCAGGAATTCTGATCTTTGACCTCTCCGCCTAGGGAGATTAGAGTATCGGTCGA,7.34
